Measured values as given in PubChem BioAssay AID651719 (The Scripps Research Institute Molecular Screening Center, 2012).
Out of some 360,000 compounds screened, about 1,600 (0.44%) were called active.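 Rule for the calls: active = inhibition above the screen-wide average plus 3 SD (cut at about 13% in these data); inactive = the rest.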 The entries come from a sample that favours actives as a whole.

These molecules were tested against Galanin receptor type 3 (Homo sapiens) (UniProt O60755) (assay: blockers of human galanin receptor 3 – cell-based, fluorescence readout, primary screen (AID 651719;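 note: forskolin and galanin both at EC90 stimulate the cells; cAMP rise reported by CNG channel membrane potential dye signal; 0% = forskolin plus galanin with DMSO and 100% = forskolin alone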)). Details: HEK293 GalR3-CNG cAMP membrane potential fluorescence; at 3 µM; active compounds read high.
Sequence of Galanin receptor type 3 (Homo sapiens) (O60755 1-299 limits assumed): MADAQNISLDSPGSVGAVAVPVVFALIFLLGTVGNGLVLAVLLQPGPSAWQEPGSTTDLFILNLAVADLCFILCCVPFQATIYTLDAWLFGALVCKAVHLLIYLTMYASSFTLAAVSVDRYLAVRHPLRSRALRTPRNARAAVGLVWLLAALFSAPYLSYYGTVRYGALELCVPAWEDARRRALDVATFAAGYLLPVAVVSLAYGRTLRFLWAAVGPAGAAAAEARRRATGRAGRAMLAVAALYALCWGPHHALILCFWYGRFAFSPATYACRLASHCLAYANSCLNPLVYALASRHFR
In the case of COc1ccc(-n2c(-c3ccccc3)nc3ccccc3c2=O)cc1, the inhibition is reported as 16.9% (active). For C/C=C/CC1(CC)C(=O)NC(=S)NC1=O, the inhibition was -12.8% (inactive). With C[C@]12CC[C@H](O)C[C@H]1CC[C@@H]1C2CC[C@]2(C)[C@@H](C3=CC(=O)OC3)[C@@H](O)C[C@]12O (stereo not given in full) the inhibition was 30.2% (active). CCOC(=O)[C@]12Cc3ccccc3[C@H]1N(C1CCCCC1)C(=O)c1cc(OC)ccc12 was tested, and the inhibition was -8.42% (inactive). In the case of CCC(C)NC1(c2ccccc2)CCCCC1 (stereo not given), the inhibition is reported as -2.56% (inactive). COc1ccc2c(c1)[C@@]13CCCCC1[C@@H](C2)NCC3 (stereo not given in full) was tested, and the inhibition was -3.82% (inactive). For Clc1ccc([C@@H]2CC3CCC2N3)cn1 (stereo not given in full), the inhibition was -3.43% (inactive). In the case of Brc1ccc2c(c1)CNCc1cnnn1-2, the inhibition is reported as -5.56% (inactive). In the case of COC1C(O)C(C)OC(OC2CCC3(C=O)C(CCC4C3CCC3(C)C(C5=CC(=O)OC5)CCC43O)C2)C1O (stereo not given), the inhibition is reported as 43% (active). For O=S(=O)(c1ccccc1)N1CCC2CCNC2C1 (stereo not given), the inhibition was -5.66% (inactive). For O=c1c2ccccc2nc(-c2ccccc2)n1-c1ccccn1, the inhibition was -5.42% (inactive). For Cc1ccc(-n2c(-c3ccc([N+](=O)[O-])cc3)nc3ccccc3c2=O)cc1, the inhibition was -3.3% (inactive). CC12CCC(O)CC1CCC1C2CCC2(C)C(C(=O)CC(O)C(F)(F)F)CCC12 (stereo not given) was tested, and the inhibition was -1.5% (inactive). CCCC(C)n1[nH]c(=O)c2c1NC(=O)CSC2c1ccc(OC)c(OC)c1 (stereo not given) was tested, and the inhibition was -3.1% (inactive). With COc1cc(OC)cc(C(=O)NCCN2CCC3(CC2)C(=O)NCN3c2ccccc2)c1 the inhibition was -6.02% (inactive). With COC(=O)C1=C(c2cc3ccccc3s2)C[C@@H]2CC[C@H]1N2C(=O)NCc1cccc2ccccc12 the inhibition was 17.8% (active). For COc1ccc(CN2CCN(c3ccccc3F)CC2)c(OC)c1, the inhibition was -4.46% (inactive). With CCN(CC)C(=O)[C@@H]1C=C2c3cccc4[nH]c(Br)c(c34)C[C@H]2N(C)C1 the inhibition was -11% (inactive). In the case of O=c1[nH]c(=O)n(-c2ccccc2)c(O)c1C=NC12CN3CN(CN(C3)C1)C2, the inhibition is reported as 5.15% (inactive). For COC(=O)C1=C(c2cc3ccccc3s2)C[C@@H]2CC[C@H]1N2C(=O)NC(C)C, the inhibition was -4.53% (inactive). COC(=O)C1=C(c2cc3ccccc3s2)C[C@@H]2CC[C@H]1N2C(=O)NCCO was tested, and the inhibition was -2.95% (inactive). With CCCCCCCCCCCCn1ccc(=N)cc1 the inhibition was 75.6% (active). For CCN(CC)C(=O)c1ccc(NC(=O)c2cc(-n3cnnc3)ccc2Cl)cc1, the inhibition was -1.92% (inactive). With Cc1cc(N2CCNC[C@@H]2C)ccc1N1CC[C@H](O)C1 the inhibition was -7.28% (inactive). With CS(=O)(=O)N1CCC2CCNC2C1 (stereo not given) the inhibition was 0.87% (inactive).
